Experimental findings from PubChem BioAssay AID485272 (The Scripps Research Institute Molecular Screening Center, 2010) are described below.

Hit rate of the full screen: of about 330,000 compounds, about 1,300 (0.39%) were called active. The entries come from a sample that favours actives as a whole. A number with no mark means an inactive call.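 How the source made its calls: active means percent inhibition above a cutoff equal to the mean of all tested compounds plus 3 SD (cut at about 15% in these data); inactive means the rest.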

The experiment deals with Protein-arginine deiminase type-4 (Homo sapiens) (UniProt Q9UM07). Description: human PAD4 inhibitors, primary screen, biochemical, fluorescence polarization, 1536-well format (AID 485272).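 Further: 0% = PAD4 with RCA probe and DMSO and 100% = probe without PAD4.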 As to conditions: recombinant PAD4, RCA probe fluorescence polarization; at 6.36 µM; active compounds read high. (In general: In fluorescence polarisation assays a small probe gives low polarisation when free and higher when bound to something large.)
Sequence of Protein-arginine deiminase type-4 (Homo sapiens) (Q9UM07 whole entry, looked up): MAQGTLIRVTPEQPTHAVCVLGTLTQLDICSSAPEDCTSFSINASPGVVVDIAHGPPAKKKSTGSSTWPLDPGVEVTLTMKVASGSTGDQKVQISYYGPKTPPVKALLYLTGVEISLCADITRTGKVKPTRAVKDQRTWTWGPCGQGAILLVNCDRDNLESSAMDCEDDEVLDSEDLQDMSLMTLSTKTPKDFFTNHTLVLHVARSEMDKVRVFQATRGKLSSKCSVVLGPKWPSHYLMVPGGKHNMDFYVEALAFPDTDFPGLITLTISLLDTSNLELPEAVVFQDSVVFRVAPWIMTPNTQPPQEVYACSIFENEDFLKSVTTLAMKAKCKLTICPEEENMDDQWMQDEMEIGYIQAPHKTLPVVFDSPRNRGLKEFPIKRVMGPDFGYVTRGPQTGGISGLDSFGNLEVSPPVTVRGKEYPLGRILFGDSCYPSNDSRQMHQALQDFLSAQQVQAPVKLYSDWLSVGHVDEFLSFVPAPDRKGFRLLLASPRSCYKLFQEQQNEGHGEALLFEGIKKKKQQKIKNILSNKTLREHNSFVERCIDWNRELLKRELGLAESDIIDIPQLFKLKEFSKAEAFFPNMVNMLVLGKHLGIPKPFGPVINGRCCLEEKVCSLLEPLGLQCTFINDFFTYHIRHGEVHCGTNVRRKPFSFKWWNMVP
For orientation: inhibition means the relative decrease from the control value, in per cent. On to `CCC(CO)Oc1cc(NC(=O)c2cccc3ccccc23)c2ncn(C(C)C)c2c1` (configuration not stated), for which the inhibition is -7.37%.
For `Cc1c(-c2nn(C)c(=O)c3ccccc23)oc2ccc(F)cc2c1=O` the value was 35.8% (active); for `CN(C(=O)CN1C(=O)S/C(=C\c2ccccc2F)C1=O)C1CCS(=O)(=O)C1` (configuration not stated), 3.56%.
For `Cn1cccc1/C=C1\SC(=S)N(NC(=O)c2ccc(Cl)cc2)C1=O` the value was -18.5%.
As to `CC(=O)Oc1cccc(N2C(=O)CC(Nc3ccc(N4CCOCC4)cc3)C2=O)c1` (configuration not stated), the inhibition is 37.4% (active).
The same measure for `COc1ccccc1OCCC(=O)OCC(=O)NC(=O)NC(C)(C)C`: 6.96%; for `CC(C)(C)NC(=O)NC(=O)COC(=O)CCC1CCCCC1`: 41.1% (active); for `COc1ccc([C@@H]2[C@@H]3C(=O)N(C(C)(C)C)C(=O)[C@@H]3[C@]3(Cc4ccccc4)C(=O)N(c4cccc(Br)c4)C(=O)N23)cc1`: 0.18%.
For `Cc1[nH]nc(-c2ccc(OCc3cnn(-c4ccccc4)c3)cc2O)c1Oc1ccc(Cl)cc1` the value was -2.55%; for `CC(C)C(NC(=O)OCc1ccccc1)C(=O)OCC(=O)N1C(C)CCCC1C` (configuration not stated), 2.54%.
For `Oc1c(C=Nc2cccc3nsnc23)ccc2ccccc12` the value was 39.1% (active); for `COc1cccc(N2CC(NS(=O)(=O)c3cccs3)CC2=O)c1` (configuration not stated), -3.8%.
Regarding `COC(=O)c1cc(S(=O)(=O)N2CCN(c3cc(C)ccc3C)CC2)c[nH]1`, the inhibition is -1.18%.
Consider `CC(C)CNC(=S)NC(=O)c1ccc(Cl)cc1`, for which the inhibition was 3.77%.
As for `O=C(O)CC(SCC(=O)Nc1ccc(Br)cc1)C(=O)O` (configuration not stated), the inhibition was 1.63%.
The same measure for `Cc1nn(CC2CC2)c(=O)n1N(C)c1ncc(C(F)(F)F)cc1Cl`: 0.5%; for `Cc1ccc(NC(=O)C(C)c2cccc(C(=O)c3ccccc3)c2)cc1` (configuration not stated): 1.32%.
The same measure for `CN1c2ccc(C=O)c3c(C=O)ccc(c23)N(C)C1(C)C`: 54.5% (active); for `COc1ccc(CNC(=O)COc2cccnc2[N+](=O)[O-])cc1`: 1.13%; for `Nc1scc[n+]1Cc1cccc2cccnc12`: -3.55%.
For `COC(=O)c1ccc(NC(=O)CSc2nncn2-c2cccnc2)cc1` the value was 6.18%; for `CNC(=O)c1ccsc1NC(=O)c1ccc(S(=O)(=O)N2CCOCC2)cc1`, -4.29%.
For the compound `O=C(CSc1nc2ccccc2c(=O)n1-c1ccc(F)cc1)NC1CC1`, the inhibition was 1.54%.
For `CC(=O)Oc1ccccc1C(=O)Nc1ncc([N+](=O)[O-])s1` the value was 21.3% (active).
With `NC(N)=N/N=C/c1ccc(OCc2ccc(Cl)cc2Cl)cc1`, the inhibition is -4.09%.
The same measure for `CONc1nc2nonc2nc1NOC`: -1.87%; for `O=C1Nc2ccccc2C12Nc1ccccc1S2` (configuration not stated): 21.3% (active).
For `O=C(Cc1c(F)cccc1Cl)Nc1ncc([N+](=O)[O-])s1` the value was -0.75%.
The same measure for `O=C1CCCC2=C1C(c1cccs1)n1nc(SCc3ccccc3)nc1N2` (configuration not stated): -0.55%; for `COCCOC(=O)c1sc(=S)n(CCOC)c1N`: 40.9% (active); for `CCCCCNC(=O)Cc1ccc(OC)cc1`: 1.91%.
Consider `O=C(CCNS(=O)(=O)c1ccc(Br)s1)NCc1ccccc1Cl`, for which the inhibition was -0.29%.
The same measure for `Cc1nn(Cc2ccccc2)c(C)c1CNC(=O)c1ccc(F)c(S(=O)(=O)N2CCOCC2)c1`: 27.9% (active); for `COc1cc(C(=O)NCc2cc3cc(Cl)ccc3n2C)cc(OC)c1OC`: 0.12%.
For `CCOc1ccc(C2NC(=S)NC3=C2CCc2ccccc23)cc1` (configuration not stated) the value was -0.5%; for `Clc1ccc(CSc2nnc3c(n2)[nH]c2ccccc23)cc1`, -2.24%.
The same measure for `CC(C)C(C)(C#N)NC(=O)CSc1nncn1-c1ccccc1` (configuration not stated): -0.3%; for `Cc1c(C2=CCN(S(=O)(=O)c3ccc(Cl)cc3)CC2)c2ccccc2n1C`: -48.2%; for `CN(C)c1ccc(N/C=C/C(=O)C(F)(F)F)cc1`: 38.9% (active).
For `Cc1nn(-c2ccccc2)c2c1C(c1ccc(F)cc1)C(C#N)=C(N)O2` (configuration not stated), the inhibition was -1.5%.
The same measure for `Cc1ccc(-c2nn(-c3ccccc3)cc2/C=C/C(=O)Nc2cccc(S(N)(=O)=O)c2)cc1`: -9.63%; for `C=CCOc1c(Br)cc(/C=N\n2nnnc2N)cc1OC`: -3.76%.
For `Cc1ccc(NC(=O)Nc2ccc3oc(C)nc3c2)cc1` the value was -0.57%.
For `CCOC(=O)C1CCN(C(=O)CC2C(=O)N(Cc3ccccc3)C(C)c3nc4ccccc4n32)CC1` (configuration not stated) the value was -2.42%; for `COc1ccc(CCNS(=O)(=O)c2ccc(Cl)s2)cc1OC`, -2.69%.
As to `Cc1[nH]n(-c2ccc([N+](=O)[O-])cc2)c(=O)c1C=NCCN1CCN(C(=O)c2ccccc2F)CC1`, the inhibition was -1.51%.
The same measure for `CC(C)N(Cc1ccccc1)C(=O)COC(=O)c1ccccc1SCC(=O)N1CCCC1`: -1.69%; for `CC(=O)N(c1ccc2oc(=O)sc2c1)S(=O)(=O)c1ccc(C)cc1`: 19.6% (active).
For `O=c1c(F)cn(C2CCCO2)c(=O)n1Cc1ccccc1Cl` (configuration not stated) the value was -4.61%; for `COc1cc(OC)c(C(=O)Nc2ccc(N(C)C)cc2)cc1OC`, -1.49%; for `CCOC(=O)Cn1nnnc1C`, -0.83%.
For `Oc1ccc(/C=N/N(Cc2ccccc2)c2ccccc2)cc1` the value was 2.9%.
In the case of `CC(C)(C)NC(=O)NC(=O)COC(=O)C1(C)CC1(Cl)Cl` (configuration not stated), the inhibition was -0.93%.
For `O=C(O)COCC(=O)NCc1csc2ccc(Cl)cc12` the value was -2.02%; for `COc1ccccc1NC(=S)NC(=O)C(C)C`, -0.01%.
The same measure for `CCOCC(=O)NCc1ccc2c(c1)cc(C)n2C`: 6.21%; for `CC(C)(C)NC(=O)/C(=C/c1cccnc1)NC(=O)c1ccco1`: 0.75%.
As for `C=C1CCC(N(O)c2cc(C)on2)C(=C)CCC2C1CC2(C)C` (configuration not stated), the inhibition was -6.2%.
For `O=c1oc2ccc(C#CC3(O)CCCCC3)cc2cc1-n1cc(-c2ccsc2)nn1` the value was 2.6%; for `COc1ccc(CCn2ccc(O)c(Cc3ccc(Cl)cc3Cl)c2=O)cc1OC`, 2.71%; for `O=C(Cn1c2[n+](c3ccc(C(F)(F)F)cc31)CCCCC2)Nc1c(F)cccc1F`, -5.07%.
In the case of `O=S(=O)(Nc1ccc(O)c2ccccc12)c1ccc(OC(F)(F)F)cc1`, the inhibition is 20.5% (active).
As to `Cn1c(Nc2cccc(Cl)c2)nc2ccccc21`, the inhibition is 22.6% (active).
For `COc1ccc(CCNS(=O)(=O)c2cc3c(cc2C)NC(=O)CO3)cc1OC` the value was -1.01%; for `O=C(NCC1CCCO1)c1ccc2ccccc2n1` (configuration not stated), 0.05%.
The same measure for `COc1cccc(NC(=O)C2C(c3ccccc3)C2(Cl)Cl)c1` (configuration not stated): -7.27%; for `CCCCC[C@@H]1C=C(C(=O)O)[C@H](c2ccc(C#N)cc2)N1S(=O)(=O)c1ccc(C)cc1`: 0.94%; for `COCCN1C=C2C(=O)C(C)(OC(=O)C3CCCC3)C(=O)C=C2C=C1c1ccsc1` (configuration not stated): 17.8% (active).
For `CC(=O)Nc1ccccc1Sc1ccc2c3c(cccc13)C(=O)N(c1ccc(C)cc1)C2=O` the value was 1.13%; for `CC(C)C(=O)N1CC(=O)Nc2ccc(F)cc2C1c1ccc(F)cc1` (configuration not stated), 4.93%; for `Cn1c(NC(=O)c2ccccc2)nc2ccccc21`, -1.36%.
As for `O=C1CCN(Cc2ccc([N+](=O)[O-])cc2)CCN1[C@H](CO)Cc1ccccc1`, the inhibition was -1.9%.
For `CC(C)n1cnc2c(NCc3ccccc3)cc(N[C@@H](CO)Cc3ccccc3)cc21` the value was 32.9% (active).
Regarding `O=C(Nc1ccc(S(=O)(=O)N2CCCCCC2)cc1)c1c(F)cccc1F`, the inhibition was -3.98%.
The same measure for `NNC(=O)c1oc2nc(-c3ccccc3)cc(-c3ccco3)c2c1N`: -6.02%; for `CCCc1c(C)nc2c(Br)cccc2c1Cl`: 2.17%.
Regarding `CCOc1ccc(S(=O)(=O)N2CCC(C(=O)NCc3ccccn3)CC2)cc1Cl`, the inhibition is -2.62%.
The same measure for `Cc1ccc(/C=C2\CCn3c2nc2cc(C(=O)O)ccc2c3=O)c(C)c1`: -1.1%.
The same measure for `CC(C)CC(=O)N1CCC(O)(CS(=O)(=O)Cc2ccccc2)CC1`: -3.05%; for `CCCN1CC=C2C(C#N)=C(N)C(C#N)(C#N)C(c3cc(OC)ccc3OC)C2C1` (configuration not stated): -2.45%.
The same measure for `CC(=O)c1cccc(NC(=O)N2CCCC2C(=O)NCCC(C)C)c1` (configuration not stated): -0.58%; for `CCC(C)NC(=O)Cn1nc(C(F)(F)F)c2c1CCC2` (configuration not stated): 0.61%; for `O=C(NCCCO)c1cc2c([nH]c3ccccc32)c(-c2ccc(F)cc2)n1`: 35.7% (active).
In the case of `O=c1[nH]n(-c2ccc([N+](=O)[O-])cc2)c(=O)c2ccccc12`, the inhibition was 31.3% (active).
The same measure for `Cc1nc(N2CCCC2C(=O)O)c2oc3ccccc3c2n1` (configuration not stated): -1.75%.
On to `COc1ccc(S(=O)(=O)N2CCCCCC2)cc1C(=O)OCC(=O)Nc1cc(C)on1`, for which the inhibition is -6.43%.
The same measure for `O=C(CCn1c(SCC(=O)c2ccccc2)nc2ccccc2c1=O)NCc1ccc(F)cc1`: 67.8% (active); for `O=C(NCCc1ccc(F)cc1)c1n[nH]c2ccccc12`: -0.12%.
Regarding `O=C(Nc1ccccc1Cl)/C(Cl)=C(\Cl)S(=O)c1ccccc1` (configuration not stated), the inhibition is 16.5% (active).
For `Nc1ccc(Nc2ccccc2)cc1` the value was 20.8% (active); for `Cc1nn(-c2ccccc2)c(C)c1NC(=O)CCl`, 1.95%; for `Cn1c(SCC(=O)Nc2nccs2)nnc1-c1cccnc1`, 0.78%.
